Consider 40 compounds from PubChem BioAssay (Tox21).

Results filed as inconclusive are left out. A call without a number means that no potency is given here. A number with no mark means an inactive call. Activity calls are given as the source filed them. Calls follow the shape of the dose curve; as a rule, active = well fitted activation curve with a large enough effect in the signal ratio in the repeat runs (not every such curve was filed as active); inconclusive = weak or mixed curves; inactive = flat fitted curve, though single readings scatter; the % refers to the signal ratio.
Potency is read from the fitted curve at half-maximal effect.

The nature of this assay: qHTS assay to identify small molecule agonists of H2AX (AID 1224845). Particulars: CHO-K1 phospho-H2AX Ser139 HTRF, 3 h; series mostly up to 154 µM. The text has this: National Center for Advancing Translational Sciences [NCATS]
NIH Chemical Genomics Center [NCGC]
U.S. Environmental Protection Agency [EPA]
National Institutes of Environmental Health Sciences [NIEHS]
National Toxicology Program [NTP]
U.S. Food and Drug Administration [FDA]
HTRF phospho-H2AX (Ser139) assay (Cisbio Bioassays, US) enables the quantitative detection of the histone variant H2AX when phosphorylated on serine 139. When double-stranded DNA breaks, either by ionizing radiation or endogenous physiological processes, H2AX becomes phosphorylated at Ser139. This phospho-Ser139 serves as a sensitive biomarker for the detection of such breaks, localizing the site of DNA repair. So, HTRF phospho-H2AX Ser139 is a pertinent assay to study genome stability, the cell cycle, DNA repair, and it serves as a biomarker for cancer, and to understand aging. Wild type CHO-K1 cells were used to identify the inducers of Phospho-H2AX Ser 139 from the Tox21 10K compound collections.
Tox21 Assay Protocol Summary:
The CHO-K1 cells suspended in culture medium containing 10% FBS were dispensed at 1000 cells/ 3 ul/well in 1536-well white wall/solid bottom plates (Greiner Bio-One North America, NC) using a Multidrop Combi (Thermo Fisher Scientific Inc., Waltham, MA). After the assay plates were incubated at 37C overnight, 23 nl of compounds at 15 concentrations (from 5-48 columns) or positive control (from 1 to 4 columns) were transferred to the assay plates using a Pintool station (Wako, San Diego, CA) into each well resulting in a final DMSO concentration of 0.76%. After 3hr incubation at 37C, 1 uL/well Supplemented Lysis buffer (diluted 100 fold blocking reagent in lysis buffer) (HTRF Phospho-H2A.X (S139) Assay kit from Cisbio US Inc., Bedford, MA) was added using a Flying Reagent Dispenser (FRD) (Aurora Discovery, CA). After 10sec spin at 1000 rpm in a plate centrifuge, the assay plates were incubated at room temperature for 30 min. Then followed by the addition of 1 uL/well detection buffer (containing a mixture of two antibodies, one labeled with cryptate, Anti pH2AX (S139)-K and another labeled with d2, Anti H2AX-d2) using FRD. After incubation at room temperature for 24 hr, the time resolved fluorescence at excitation 320 nm and emissions at 665 nm and 620 nm was measured using an Envision plate reader (PerkinElmer, Waltham, MA).
Turning to `CC(C)(O)CCC(C)(C)O`, the Potency result was “inactive”.
The same measure, in the same setting: for `OCCN1CCNCC1` the value was “inactive”; for `COC(=O)c1cccc(C(=O)OC)c1`, “inactive”.
As to `Cc1cc(C(C)(C)C)c(O)c(C(C)(C)C)c1`, the Potency entry is “inactive”.
On the same count and under the same terms, the same measure for `BrC1CCC(Br)C(Br)CCC(Br)C(Br)CCC1Br` (stereo not given): 89.4 µM (active); for `CC(C)(c1ccccc1)c1ccc(Nc2ccc(C(C)(C)c3ccccc3)cc2)cc1`: “inactive”.
Same read-out and setting: for `CC(C(O)c1ccc(O)cc1)N1CCC(Cc2ccccc2)CC1` (stereo not given) the value was “inactive”; for `CCN1CCCC1CNC(=O)c1cc(S(=O)(=O)CC)c(N)cc1OC` (stereo not given), “inactive”.
The same measure, in the same setting: for `O=C1Nc2ccccc2C1(c1ccc(O)cc1)c1ccc(O)cc1` the value was “inactive”.
Take `COc1nc(C)nc(Cl)c1NC1=NCCN1`: the Potency entry is “inactive”.
`CN1C(=O)c2ccc([N+](=O)[O-])cc2C1=O`: the Potency entry was “inactive”.
In the case of `CCCCOCCOC(=O)c1ccccc1C(=O)OCCOCCCC`, the Potency entry is “inactive”.
Same read-out and setting: the same measure for `O=Cc1ccc(Cl)cc1`: “inactive”; for `CC(C)(C)NCC(O)c1cc(O)cc(O)c1` (stereo not given): “inactive”; for `CC(C)C(=O)c1c(C(C)C)nn2ccccc12`: “inactive”.
The same measure, in the same setting: for `CCC(=O)/C=C/C1C(C)=CCCC1(C)C` (stereo not given) the value was “inactive”; for `N[C@@H]1CONC1=O`, “inactive”; for `CCOc1ccc2c(c1)C(C)=CC(C)(C)N2`, “inactive”.
For the compound `CCCCCCCCCCCCCCCCCl`, the activation (H2AX phosphorylation) was 1.73% [at 31.6 µM].
Take `CC(C)CCOCc1ccccc1`: the Potency entry is “inactive”.
For `O=C(O)c1cn(-c2ccc(F)cc2)c2cc(N3CCNCC3)c(F)cc2c1=O`, the Potency entry was “inactive”.
The same measure, in the same setting: for `CC1=CC(=O)c2ccccc2C1=O` the value was 40.1 µM (active).
Same read-out and setting: for `O=C(OCc1ccccc1)c1ccc(O)cc1` the value was “inactive”.
On the same count and under the same terms, for `C=C(C)C1CC=C(C)C(OC(C)=O)C1` (stereo not given) the value was “inactive”; for `CC[C@]1(O)C[C@@H]2CN(CCc3c([nH]c4ccccc34)[C@@](C(=O)OC)(c3cc4c(cc3OC)N(C)[C@H]3[C@@](O)(C(=O)OC)[C@H](OC(C)=O)[C@]5(CC)C=CCN6CC[C@]43[C@@H]65)C2)C1`, “inactive”; for `Cc1cccc2n[nH]nc12`, “inactive”.
Consider `c1ccc2c(c1)-c1cccc3c1c-2cc1ccccc13`, for which the Potency result was “inactive”.
With `CC1COc2c(N3CCN(C)CC3)c(F)cc3c(=O)c(C(=O)O)cn1c23` (stereo not given), the Potency result was “inactive”.
Regarding `Oc1ccc(Cl)cc1Cc1cc(Cl)ccc1O`, the Potency result is “inactive”.
On the same count and under the same terms, for `Oc1c(Cl)cc(Cl)c(Cl)c1Cc1c(O)c(Cl)cc(Cl)c1Cl` the value was “inactive”.
Still for that read-out and setting: for `NCCO` the value was “inactive”; for `O=S(=O)(O)c1ccc2nc(-c3ccccc3)[nH]c2c1`, “inactive”; for `COC(=O)/C=C/c1ccccc1`, “inactive”.
Same read-out and setting: for `O=C(Oc1ccccc1)c1ccccc1O` the value was “inactive”.
For `C#CC(C)(CC)OC(=O)c1ccccc1C(=O)O` (stereo not given), the Potency result is “inactive”.
Still for that read-out and setting: for `C[N+]1([O-])CCOCC1` the value was “inactive”; for `CCCCC/C=C/CC1CC(=O)OC1=O` (stereo not given), “inactive”; for `CC(COc1ccccc1)N(CCCl)Cc1ccccc1` (stereo not given), 113 µM (active).
On the same count and under the same terms, for `CCC(CO)(CO)COCC(CC)(CO)CO` the value was “inactive”; for `CCC(C)(Oc1ccc(C2(c3ccc(OC(C)(CC)C(=O)O)cc3)CCCCC2)cc1)C(=O)O` (stereo not given), “inactive”.
